The results in this text go back to PubChem BioAssay (NCI).

Where “and” joins values, the source holds several entries; their conditions need not be identical. Identical values can stand only once. About 83,000 compounds went through this panel and 20% of them were active in at least one assay; those are over-represented in the sample as a whole.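 Treatment: one concentration, 48 hours, 96-well format. Scoring: percent growth, with anything below 10 considered active.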 Unmarked numbers belong to inactive results. Calls of active or inactive are those of the source.

Assay in all cases: NCI-60 one-dose screen, 48 h (100 = growth as untreated, 0 = no growth, -100 = all killed)
Conditions in all cases: 10 µM unless noted

For assay [1], the system named is NCI-H23 lung.
Assay [2] has as its system NCI-H226 lung.
The subject of assay [3] is NCI-H322M lung.
Assay [4] deals with NCI-H460 lung.
In assay [5] the test system is HOP-92 NSCLC.
Assay [6] relates to NCI-H522 lung.
Assay [7] relates to A549/ATCC NSCLC.
The test system of assay [8] is 786-0 renal.
The test system of assay [9] is COLO 205 colon.
For assay [10], the system named is DU-145 prostate.
Assay [11] deals with K-562 leukemia.
The subject of assay [12] is MALME-3M melanoma.
Assay [13] deals with MDA-MB-231 breast.
Assay [14] relates to RXF 393 renal.
In assay [15] the test system is SF-268 CNS.
Assay [16] concerns SF-295 CNS.
Assay [17] has as its system SF-539 CNS.
Assay [18] has as its system UACC-257 melanoma.
Assay [19] deals with M14 melanoma.

On to `O=[N+]([O-])c1ccc(NC2CCCCC2)nc1`, for which the growth in assay [1] is 93.2% and 96.9%; in assay [2] it was 113% and 92.4%; in assay [3] it was 117% and 105%; in assay [4] it was 108% and 105%; in assay [5] it was 114% and 81.8%; in assay [6] it was 95.1% and 92.1%. For the same compound, the growth in [7] was 101% and 98.5%; in assay [8], 103%; in assay [9] it was 108% and 102%; in assay [10], 96.7% and 119%; in assay [11], 108% and 104%; in assay [12] it was 118%. The growth is 95.4% and 114% in assay [13]; 126% and 103% in assay [14]; 110% and 112% in assay [15]; 103% and 102% in assay [16]; 99.6% and 110% in [17]; 107% and 106% in [18]. In [19], the growth was 105% and 109%.

Take `O=C1CCC(=O)N1CC1CC2CCC1C2` (centres undefined): the growth in assay [1] was 92.7% and 102%; in [2], 95.9% and 92.2%; in assay [3], 104% and 80.5%; in assay [4] it was 107% and 102%; in assay [5], 99.9% and 101%; in assay [6], 91.8% and 95.2%. In addition, the growth was 111% and 99.1% in [7]; 98.5% and 97.6% in assay [8]; 117% and 92.5% in [9]; 127% and 98.7% in assay [10]; 71.2% and 94.1% in assay [11]; 98.1% and 87.7% in assay [12]. For the same compound, the growth was 98.8% in assay [13]; 105% and 106% in [14]; 100% and 95.2% in [15]; 83.4% and 90.2% in assay [16]; 101% and 87.8% in assay [17]; 104% and 83.5% in [18]. In addition, the growth in assay [19] is 103% and 95.6%.

Consider `CCOC(=O)c1csc(N)n1`, for which the growth in assay [1] is 105% and 102%; in [2], 102% and 105%; in [3] it was 87.1% and 101%; in assay [4], 105%; in assay [5] it was 96% and 95.7%; in assay [6] it was 88.7%. Also, the growth in assay [7] is 81.5% and 93.8%; in assay [8], 101% and 100%; in assay [9], 129% and 108%; in [10], 105% and 104%; in assay [11], 101% and 102%; in assay [12], 112% and 108%. In addition, the growth is 107% and 98.7% in assay [13]; 100% in [14]; 108% and 96.7% in [15]; 99.8% and 92.5% in assay [16]; 94.8% and 101% in assay [17]; 87.3% in assay [18]. The growth in assay [19] is 118% and 98.3%.

Take `O=C(O)/C=C/C=C/c1ccccc1`: the growth in [1] is 104% and 99.9%; in assay [2], 99.4% and 100%; in assay [3], 104% and 107%; in assay [4] it was 107% and 112%; in assay [5] it was 99.5% and 102%; in [6] it was 94.8% and 106%. For the same compound, the growth in assay [7] was 98.4% and 97.8%; in [8], 105% and 109%; in assay [9] it was 105% and 113%; in [10] it was 106% and 109%; in [11], 114% and 110%; in [12] it was 103% and 114%. In addition, the growth in [13] is 101% and 106%; in assay [14], 113% and 120%; in assay [15], 101%; in assay [16], 105% and 101%; in [17], 96.7% and 98.6%; in [18], 102% and 93.2%. Besides, the growth in assay [19] was 101%.

On to `Clc1ccc2c(c1)N(C1CCCN(Cc3ccccc3)C1)c1ccccc1S2` (centres undefined), for which the growth is 61.9% in [1]; 82.1% in assay [2]; 31.1% in [3]; 25.4% in [4]; 51.7% in [5]; 14.9% in assay [6]. Besides, the growth in assay [7] was 35%; in assay [8], 61.8%; in assay [9] it was 3.47% (active); in [10], 74.1%; in assay [11] it was 18.5%; in assay [12], 78.4%. The growth is 51.8% in assay [13]; -15.7% (active) in assay [14]; 39.2% in assay [15]; 77.6% in [16]; 40.8% in [17]; 55.1% in [18]. In addition, the growth in assay [19] is -26.9% (active).

As for `COc1ccc(CCn2cnn3c(=O)c4ccccc4nc3c2=O)cc1OC`, the growth in assay [1] was 97.6% and 114%; in assay [2] it was 94.7% and 97%; in assay [3] it was 103% and 110%; in assay [4], 105% and 118%; in assay [5], 93.6% and 88.7%; in [6], 112% and 97.6%. In addition, the growth in assay [7] is 104% and 106%; in [8] it was 95.2% and 108%; in assay [9] it was 104% and 117%; in [10], 98.2% and 117%; in assay [11], 99.9% and 102%; in [12] it was 114%. In addition, the growth is 110% and 101% in [13]; 103% and 115% in assay [14]; 93.8% and 108% in assay [15]; 111% in [16]; 101% and 97.4% in assay [17]; 101% and 112% in [18]. The growth in assay [19] was 94% and 106%.
